This is an account of results in ChEMBL document CHEMBL1961873, “Compounds: GSK PKIS; Assays: Nanosyn kinase panel” (2012).

SMILES strings stand for the structures.
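Further: reported values are mean percent inhibition of PAK1 activity.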

The target of this test is Serine/threonine-protein kinase PAK 1 (Homo sapiens) (UniProt Q13153). Particulars: at 1 µM.
Chain of Serine/threonine-protein kinase PAK 1 (Homo sapiens) (Q13153 whole entry): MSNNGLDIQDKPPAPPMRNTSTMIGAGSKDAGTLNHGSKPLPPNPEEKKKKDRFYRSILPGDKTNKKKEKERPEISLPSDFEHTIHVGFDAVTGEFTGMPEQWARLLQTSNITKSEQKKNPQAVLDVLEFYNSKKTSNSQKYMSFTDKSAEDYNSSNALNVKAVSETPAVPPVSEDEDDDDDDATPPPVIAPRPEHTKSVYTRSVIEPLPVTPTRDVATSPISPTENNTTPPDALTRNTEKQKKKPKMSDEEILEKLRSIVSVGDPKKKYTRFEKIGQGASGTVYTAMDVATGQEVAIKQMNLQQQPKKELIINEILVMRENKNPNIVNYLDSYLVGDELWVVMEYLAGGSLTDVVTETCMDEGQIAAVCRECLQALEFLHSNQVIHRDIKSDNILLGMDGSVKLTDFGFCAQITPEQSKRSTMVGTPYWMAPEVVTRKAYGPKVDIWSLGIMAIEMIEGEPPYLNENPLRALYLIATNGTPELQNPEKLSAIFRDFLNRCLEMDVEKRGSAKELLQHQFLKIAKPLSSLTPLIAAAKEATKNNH
A word on the inhibition: it is the drop in the measured response relative to a control, in per cent. `O=C(Nc1n[nH]c2nc(-c3ccc(O)cc3)c(Br)cc12)C1CC1`: the inhibition stood at 8.21%. As to `Fc1ccc(-c2ncn(CCCN3CCOCC3)c2-c2ccncc2)cc1`, the inhibition came out at 3.02%. With `COc1ccc2cc(-c3c(-c4ccncc4)nc(-c4ccc([S+](C)[O-])cc4C)n3C)ccc2c1` (stereo unspecified) the figure was -0.86%; with `c1ccc(Oc2ccc(Nc3ncc(-c4ccccc4)o3)cc2)cc1`, 6.59%; with `C[C@@H](Oc1cc(-n2cnc3ccc(OC4CCN(C)CC4)cc32)sc1C(N)=O)c1ccccc1Cl`, 7.26%. On to `NC(=O)c1cc(-c2ccncc2)cc(-c2ccccc2)c1N`, for which the inhibition came out at 6.44%. Consider `O=C(NCC1CC1)c1ccc(-c2cccc(C(=O)NC3CC3)c2)cc1`, for which the inhibition is 3.71%. Consider `O=C1Nc2ccccc2/C1=C/Nc1ccc(-n2cncn2)cc1`, for which the inhibition turned out to be 8.31%. In the case of `CN(C)c1ccc2c(c1)/C(=C/Nc1ccc(S(N)(=O)=O)cc1)C(=O)N2` it was 2.53%; in that of `C[C@@H](Oc1cc(-n2cnc3ccc(OCC4CCN(C)CC4)cc32)sc1C(N)=O)c1ccccc1Cl`, 11.3%; in that of `CN(C)CCCNc1nccc(-c2c(-c3ccc(F)cc3)nn3cc(C(F)(F)F)ccc23)n1`, -0.15%. With `COc1ccc2ncn(-c3cc(O[C@H](C)c4ccccc4Cl)c(C(N)=O)s3)c2c1`, the inhibition was 7.26%. In the case of `CN(C)CCOc1ccc(-c2cc(-c3ccc4c(c3)CCC4=NO)c(-c3ccncc3)o2)cc1`, the inhibition is -1.45%. On to `Cc1nnc(-c2ccc(C)c(-c3ccc(C(=O)NCc4ccc(Cl)cc4)cc3)c2)o1`, for which the inhibition amounted to 6.11%. Turning to `O=C(Nc1n[nH]c2nc(-c3ccco3)ccc12)C1CC1`, the inhibition turned out to be 1.74%.

For the compound `CCc1ccc(Oc2nccc(-c3c(-c4ccc(F)cc4)ncn3C3CCNCC3)n2)cc1`, the inhibition amounted to 10.2%.
